Bioassay records from PubChem BioAssay.
FadD28 FP inh: blocks FadD28 binding to the bisubstrate probe. 0.22% of 360,000 active. inhibition, % at 12.5 µM. fluorescence polarization; in the data active = inhibition above about 8.5%, passing the limit was not always enough
FBA Mtb inh: inhibitors of M. tuberculosis fructose-bisphosphate aldolase. P9WQA3. purified M. tuberculosis FBA, fluorescence read-out. inhibition, % at 1 µM. 2.3% of 360,000 active
Target sequence (P9WQA3 whole entry, looked up): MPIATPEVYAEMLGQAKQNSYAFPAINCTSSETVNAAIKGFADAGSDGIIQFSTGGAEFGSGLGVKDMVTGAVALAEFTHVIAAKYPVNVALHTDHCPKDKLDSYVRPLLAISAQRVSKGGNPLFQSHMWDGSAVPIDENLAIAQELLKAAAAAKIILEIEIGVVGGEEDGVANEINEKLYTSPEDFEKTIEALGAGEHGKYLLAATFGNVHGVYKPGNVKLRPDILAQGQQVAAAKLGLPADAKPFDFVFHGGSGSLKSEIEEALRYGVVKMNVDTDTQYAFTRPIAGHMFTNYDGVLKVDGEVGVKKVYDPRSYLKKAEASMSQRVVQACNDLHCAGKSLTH
BioA inh: inhibitors of Mycobacterium tuberculosis BioA enzyme; purified M. tuberculosis BioA enzyme, plate reader; inhibition, % at 9.99 µM; 0.096% of 360,000 active; AID 602481; in the data active = inhibition above about 40%
3CLpro inhibitor: SARS-CoV 3CLpro protease inhibition. P0C6X7. recombinant SARS-CoV 3CLpro, quenched FRET peptide cleavage. inhibition, % at 6 µM. 0.14% of 290,000 active; in the data active = inhibition above about 12%
GDH-TPI counter-1: GDH-TPI coupled enzyme inhibition counter-screen; 1.2% of 360,000 active; AID 588335; GDH-TPI coupled enzyme counterscreen, NADH absorbance; inhibition, % at 4.8 µM; in the data active = inhibition above about 30%
Mtb FBA confirm: Mtb FBA inhibition, confirmed | shares compounds with FBA Mtb inh | purified M. tuberculosis FBA, fluorescence read-out | inhibition, % at 1 µM | 78% of 5,600 active
GDH-TPI counter-2: GDH-TPI inhibition counter-screen for FBA inhibitors. shares compounds with FBA Mtb inh. GDH-TPI coupled enzyme counterscreen, fluorescence. inhibition, % at 1 µM. 81% of 5,600 active. AID 652141; in the data active = inhibition above about 10%
Hits are given with their value; - = inactive; ? = inconclusive; . = no result shown; + = active, no number. Only some compounds are listed: those with a hit (about 3.1% of all), similar ones and a draw of the others. Rule as the data show it, unless noted: active = inhibition above about 27%; inactive = the rest.

SMILES	FadD28 FP inh	FBA Mtb inh	BioA inh	3CLpro inhibitor	GDH-TPI counter-1	Mtb FBA confirm	GDH-TPI counter-2
O=S(=O)(c1ccc(Cl)cc1)N1CN(CC2CCCO2)c2nc3ccccc3nc21 (configuration not stated)	-	-	-	-	-	.	.
C[C@H]1CN([C@@H](C)CO)C(=O)c2cc(NC(=O)C3CC3)ccc2O[C@@H]1CN(C)C(=O)Nc1ccc(F)cc1	.	.	-	.	.	.	.
CCCCn1nc2cc(C(=O)NC[C@@H]3CCCO3)ccc2c1OCC	-	62.7	-	-	-	124.5	95.2
C[C@@H]1CN([C@H](C)CO)C(=O)c2cc(-c3ccccc3F)cnc2O[C@@H]1CN(C)C(=O)C1CC1	.	.	-	.	.	.	.
CCCCC(=O)Nc1cc([N+](=O)[O-])ccc1Cl	?	-	.	-	-	.	.
c1ccc(-c2ccc(-c3n(-c4ccccn4)c4ccccc4[n+]3-c3ccccn3)cc2)cc1	-	45.8	.	-	-	189.1	171.6
Nc1c(C(O)(C(F)(F)F)C(F)(F)F)ccc2ccccc12	-	28	-	-	-	-	11
C[C@@H]1CN([C@@H](C)CO)C(=O)c2cccc(NS(=O)(=O)c3cn(C)cn3)c2O[C@@H]1CN(C)Cc1ccc(-c2ccccc2)cc1	.	.	-	.	.	.	.
O=c1oc2cc(OCc3ccc([N+](=O)[O-])cc3)ccc2c2c1CCCC2	-	-	-	-	-	.	.
COc1ccc(C2Nc3ccccc3C(=O)N2NS(C)(=O)=O)c(OC)c1 (configuration not stated)	-	28	-	-	-	-	-
O=C(Nc1ccc(N2CCOCC2)cc1)C1CCN(S(=O)(=O)c2ccccc2F)CC1	-	36.7	.	-	-	-	18.9
O=C(N=Nc1c(O)[nH]c2ccc(F)cc12)C1COc2ccccc2O1 (configuration not stated)	-	37.6	-	-	-	131.1	103.7
O=C(Nc1ccccc1)N1C[C@H]2[C@@H](c3ccccc31)[C@H](CO)N2C(=O)Cc1ccccn1	.	.	-	.	.	.	.
CC(C)NC(=O)COc1ccc2c(c1)C(=O)CC(C)(C)O2	-	71.3	-	-	-	+	186.5
O=C(O)c1ccccc1NC(c1ccccc1)c1ccc2cccnc2c1O (configuration not stated)	-	38	.	.	-	+	+
C[C@@H]1CN([C@@H](C)CO)S(=O)(=O)c2ccc(C#CCC3CCCC3)cc2O[C@H]1CN(C)C	.	.	-	.	.	.	.
COc1cc(S(C)=O)ccc1-c1nc2ncccc2[nH]1 (configuration not stated)	-	55.4	-	.	32.4	89.6	72.5
C[C@H]1CN([C@@H](C)CO)C(=O)c2cc(NC(=O)Nc3ccc4c(c3)OCO4)ccc2O[C@H]1CN(C)S(C)(=O)=O	.	.	-	.	.	.	.
Nc1c(Cl)cc(Cl)cc1C(=O)OCC(=O)N1CCCC1=O	-	-	-	.	-	.	.
O=C(CN1C(=O)NC2(CCCCC2)C1=O)Oc1ccc2c(C(F)(F)F)cc(=O)oc2c1	-	31	-	.	-	107	70
Nc1ccccc1C(=O)NCC1(c2ccccc2)CCCC1	-	33.2	-	-	-	159.7	128.0
CNc1cncc(-c2cc(OC)c(OC)c(OC)c2)n1	-	96	-	.	-	+	+
CC1=C(Cl)C2=NS(=O)(=O)CCN2C=C1Cl	-	89.3	.	-	-	159.4	116.1
CO[C@@H]1CN(C)C(=O)c2cc(NC(C)=O)ccc2OC[C@H](C)N(CCc2ccccc2)C[C@H]1C	.	.	-	.	.	.	.
Cc1cc(OCC(=O)NCc2ccncc2)c2c(C)cc(=O)oc2c1	-	79	-	-	-	40	39
SMILES	FadD28 FP inh	FBA Mtb inh	BioA inh	3CLpro inhibitor	GDH-TPI counter-1	Mtb FBA confirm	GDH-TPI counter-2
COc1ccc(-c2cc(C(=O)N3CCC4(CC3)OCCO4)c3ccccc3n2)cc1	-	110	.	-	-	-	-
COc1ccc(-c2cnc3c(c2)C(=O)N([C@@H](C)CO)C[C@@H](C)[C@@H](CN(C)C(=O)CN(C)C)O3)cc1	.	.	-	.	.	.	.
COCC(=O)N(C)C[C@@H]1Oc2ncc(C#Cc3cccnc3)cc2C(=O)N([C@@H](C)CO)C[C@H]1C	.	.	-	.	.	.	.
Cc1c(C(=O)N2CCC3(CC2)OCCO3)sc2ncnc(N(C)c3ccccc3)c12	-	-	-	-	-	.	.
CC(C)COC(=O)C(C)Nc1n[nH]c(=S)[nH]c1=O (configuration not stated)	-	53	.	-	-	-	-
COc1ccc(Cn2c(=N)c(C(=O)NC3CCCCC3)cc3c(=O)n4ccccc4nc32)cc1	-	-	-	-	-	.	.
COc1ccc(C(=O)N2N=C(c3ccc(NS(C)(=O)=O)cc3)CC2c2cccs2)cc1 (configuration not stated)	-	-	-	-	-	.	.
Cc1ccc(-c2cc(C(=O)NCc3ccccn3)c3ccccc3n2)cc1	-	28.0	-	-	-	122.9	115.8
Cc1ccc(-c2cc(C(=O)NCC3(N(C)C)CCCCC3)c3ccccc3n2)o1	-	29	-	.	-	-	16
CCC(Oc1ccc2c(=O)c(-c3ccccc3OC)coc2c1)C(=O)OCc1ccccc1 (configuration not stated)	-	-	.	-	-	.	.
O=c1c2c(nc3cc(-c4ccccc4)[nH]n13)CCC2	-	43.9	-	-	-	111.4	98.0
C[C@]12c3[nH]c4cc(-c5ccco5)ccc4c3CCN1C(=O)[C@@H](CC(=O)NCCN1CCOCC1)C[C@@H]2C(=O)N1CCCCC1	-	34.8	-	.	-	-	-
O=C(COC(=O)[C@@H]1CC(O)CN1S(=O)(=O)c1ccccc1[N+](=O)[O-])c1ccccc1 (some centres not stated)	-	-	-	-	-	.	.
O=C(Cc1cccnc1)N[C@@H]1CC[C@@H](CCNS(=O)(=O)c2ccccc2Cl)O[C@@H]1CO	.	.	-	.	.	.	.
C[C@H](CO)N1C[C@H](C)[C@@H](CN(C)C(=O)C2CCCCC2)OCCCC[C@H](C)Oc2ccc(NC(=O)Nc3ccccc3)cc2C1=O	.	.	-	.	.	.	.
C/C=C/c1cnc2c(c1)C(=O)N([C@@H](C)CO)C[C@H](C)[C@@H](CN(C)C(=O)c1ccc3c(c1)OCO3)O2	.	.	-	.	.	.	.
CC(=O)N1[C@H](CNC(=O)CN2CCOCC2)[C@@H](c2ccccc2)[C@@H]1CO	.	.	-	.	.	.	.
O=C(COC(=O)C1COc2ccccc2O1)c1ccc(F)cc1 (configuration not stated)	-	-	-	.	-	.	.
CCNc1ccccc1C(=O)O	-	78	-	-	-	-	-
CC1(C)CC(=O)c2cc(OCC(=O)NCc3cccnc3)ccc2O1	-	62.0	-	-	-	-	-
COc1ccc(NC(=O)Nc2ccc3c(c2)C(=O)N(C)C[C@H](OC)[C@@H](C)CN[C@@H](C)CO3)cc1	.	.	-	.	.	.	.
CCN(CC)CCN1C(=O)c2ccccc2NC1c1ccc(N(C)C)cc1 (configuration not stated)	-	-	-	-	-	.	.
